According to publication PMC5540273 (PLoS ONE, 2017):

test system: MYLK4; conditions: concentration: 1 μM, replicates: in singlicate; n = 1
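Further: KINOMEscan kinase panel screen.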

SMILES	%Inh
COC(=O)Nc1nc2ccc(Oc3ccc(CC(=O)Nc4cc(C(F)(F)F)ccc4F)cc3)cc2[nH]1 [GW680903]	0%
COc1ccc(C2=C(Nc3cccc(O)c3)C(=O)NC2=O)cc1 [SB-390766]	4%
CN(C)c1ncnc2nc[nH]c12 [SKF-31736]	30%
Cc1cc(-c2ccnc(Nc3cccc(C#N)c3)n2)cc(C)c1O [GSK1440913]	100%

test system: MYLK; conditions: concentration: 1 μM, replicates: in singlicate; n = 1

SMILES	%Inh
N#CC1(c2cccc(C(=O)Nc3cccc(Oc4ccc5nc(NC(=O)C6CC6)sc5n4)c3)c2)CC1	23%
O=C(Nc1n[nH]c2nc(-c3ccccc3)ccc12)C1CC1 [SB-708999]	30%
CC(C)c1nc(-c2cccc(NS(=O)(=O)c3c(F)cccc3F)c2)c(-c2ccnc(Nc3ccc(N4CCOCC4)nc3)n2)s1.Cl [GSK1723980]	6%
Cl.Cl.NCC(NC(=O)c1cc(-c2cccnc2)c(-c2ccnc3[nH]ccc23)s1)c1ccccc1 (stereo not shown) [GSK1323434]	23%
COC(=O)Nc1nc2cc(Oc3ccc(NC(=O)Nc4cccc(SC)c4)cc3)ccc2[nH]1.Cl [GW697999]	11%
O=C(Nc1n[nH]c2nc(-c3ccccc3O)ccc12)C1CC1 [SB-711880]	28%
O=C(Nc1n[nH]c2cc(-c3cccs3)ccc12)C1CC1 [SB-731284]	52%
O=C(Nc1c(F)cccc1F)c1cc(C(=O)c2ccccc2F)c[nH]1 [GSK1326180]	0%
Cc1ccc(Nc2ccnc(Nc3ccc(C)c(F)c3)n2)cc1O.Cl [GW582868]	9%
COc1cccc(-c2nc(-c3ccccc3)[nH]c2-c2ccncc2)c1 [SB-610250]	0%
CCn1cnc2c(NCc3ccccc3)ncnc21 [SKF-96418]	0%
Cl.Cl.NC(CNC(=O)c1cc(Br)c(-c2ccnc3[nH]ccc23)s1)c1ccccc1 (stereo not shown) [GSK1322949]	62%
CN(c1ccc(F)c(NC(=O)c2cccc(OC(C)(C)C#N)c2Cl)c1)c1ccc2nc(NC(=O)C3CC3)sc2n1	30%
Fc1cc(Cl)ccc1Nc1ccnc2cc(-c3ccc(CN4CCOCC4)o3)ccc12 [GW560109]	47%
COc1cc(Nc2ccnc3cc(-c4ccncc4)ccc23)cc(OC)c1OC.Cl [GW494610]	84%
Cc1ccc(O)cc1Nc1ccnc2cc(-c3ccc(CN4CCCCC4)o3)ccc12 [GW557777]	9%
Nc1ncc(-c2ccc3nccc(-c4ccncc4)c3c2)cc1S(=O)(=O)N1CCCCC1 [GSK1693850]	22%
COc1ccc(C)c(Nc2ccnc(Nc3ccc(-c4cnc[nH]4)cc3)n2)c1.Cl [GW784041]	18%
Fc1cc(Cl)ccc1Nc1ccnc2cc(-c3ccc(CN4CCSCC4)o3)ccc12 [GW560106]	38%
Cc1ccc(NC(=O)c2ccnc(N3CCCCC3)c2)cc1-c1ccc(C(=O)NCC2CC2)cc1 [GW775610]	0%
CCOc1nccc(-c2c(-c3ccc(F)cc3)ncn2C2CCNCC2)n1 [SB-249175]	31%
O=C(O)C(F)(F)F.O=c1[nH]ccc2nc(N[C@@H]3CCNC3)nc(Nc3ccc4c(c3)S(=O)(=O)CC4)c12 [GSK2181306]	98.1%
c1ccc(Oc2ccc(Nc3ccnc4cc(-c5ccc(CN6CCCCC6)o5)ccc34)cc2)nc1 [GW567143]	0%
Cc1ccc(C)c(NC(=O)Nc2ccc(C)c(-c3ccc(C(=O)Nc4ccncc4)cc3)c2)c1 [GSK1398473]	0%
Cn1cc(-c2cnc(N)c3c(-c4ccc5c(c4)CCN5C(=O)Cc4ccccc4)csc23)cn1 [GSK2593074]	4%
O=C(O)C(F)(F)F.O=c1[nH]ccc2nc(N[C@@H]3CCNC3)nc(Nc3cc(Cl)cc(Cl)c3)c12 [GSK2188764]	92.4%
Cl.O=C(Nc1ccc(Oc2ccc3[nH]c(NC(=O)c4ccco4)nc3c2)cc1)Nc1cc(C(F)(F)F)ccc1F [GW683134]	0%
Cc1cccc(Nc2nc(NCCN)ncc2C(N)=O)c1 [GSK1292139]	8%
CC(C)NCC(Cc1ccccc1)NC(=O)c1cc(Br)c(-c2ccnc3[nH]ccc23)s1.Cl.Cl (stereo not shown) [GSK1383281]	56%
Nc1cccc(-c2ccc3c(N)n[nH]c3c2)c1 [GSK2193613]	40%
